# High-throughput results deposited in PubChem BioAssay by National Center for Advancing Translational Sciences (NCATS).
# FUS suppressor – suppressors of FUS proteinopathy in yeast; S. cerevisiae FUS-expressing, growth rescue, OD600, 24 h; Potency, µM (doses to about 76.6 µM), most hits filed as activators; 390,000 compounds, 0.24% hits; AID 1347120;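 also: plate controls were DMSO vehicle for no effect and reference control for full effect; nearly all actives have a fitted effect of over 55% in size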
#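 Toxicity suppression screen in FUS-yeast. Cells induced with 2% galactose, starting OD 0.005, treated 24hr at 30C with compounds at multiple final concentrations; growth by OD600.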
# TDP-43 yeast inh – rescues yeast growth from TDP-43 toxicity | TDP-43 expressing yeast growth rescue, BacTiter-Glo, 24 h | Potency, µM (highest dose often 46.1 µM), for inactives: at the highest dose growth rescue (activation), most hits filed as activators | 410,000 compounds, 1.8% hits; also: % of control where 0% means no effect; nearly all actives have a fitted effect of over 50% in size
#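 Luminescence from BacTiter-Glo reports growth of TDP-43-expressing yeast after 24 hr at 30 deg C with compound. Cells were raffinose-pregrown to mid-log, then seeded in galactose medium at OD600=0.02.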
# aSyn yeast inh – inhibitors of alpha-synuclein toxicity in yeast. AID 652106. 370,000 compounds, 0.14% hits. Yeast expressing alpha-synuclein, growth rescue, BacTiter-Glo, 24 h. Potency, µM (highest dose often 46.1 µM), without a hit: top-dose growth rescue (activation), most hits filed as activators; also: % of control where 0% means no effect; nearly all actives have a fitted effect of over 65% in size
#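 Rescue of yeast growth: cells expressing toxic alpha-synuclein, induced in galactose at OD600 0.02, incubated with compound 24 h at 30 C. ATP luminescence quantified growth; inhibitors of toxicity appear as activators.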
# Abeta rescue – restores growth of yeast expressing A-beta42 peptide. yeast expressing A-beta42, growth rescue, OD600, 48 h; response scale: 0% DMSO, 100% iron-clioquinol control. Potency, µM (series often up to 46.1 µM), actives largely listed as activators. 410,000 compounds, 0.063% hits; also: nearly all actives have a fitted effect of over 55% in size
#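 Yeast A-beta toxicity model in growth medium with pinned compounds, 48 h at 30 C; growth read as absorbance at 600 nm. Normalized to FeCl3/clioquinol equimolar mix (positive) and DMSO (negative).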
# Starred values were filed as active, the others as inactive; i = inactive; ? = inconclusive; . = not tested or not shown; ! = a repeat was not active; [ ] = another dose, or the depositor's remark. Sampled rows, rich in hits. Any-hit rate of the full collection: about 2.1%. Calls follow the shape of the dose curve; as a rule, active = well fitted curve in the direction sought with a large enough effect; inconclusive = small, poorly fitted or top-dose-only effect, or another doubt; inactive = no such curve, though single readings can be large; an effect the other way counts as inactive or inconclusive. Potency is read from the fitted curve at half-maximal effect.
SMILES,FUS suppressor,TDP-43 yeast inh,aSyn yeast inh,Abeta rescue
CC1CCCN(S(=O)(=O)c2ccc(CN3C(=O)c4cccnc4C3=O)cc2)C1 (configuration not stated),i,?,0.56µM*,i
Cc1cc(OC(=O)N2CCOCC2)cc(C)c1Cl,i,-21%,7%,i
CN(C)CCN(C(=O)c1ccc2c(c1)OCCO2)c1nc2c(Cl)cccc2s1,i,-14%,6%,i
C[C@H]1[C@@H](NC(=O)Cc2ccsc2)CC[C@@]23CCCN2C(=O)CCC[C@@H]13,i,.,.,.
O=C(Nc1ccc(Cl)cc1)C1CCN(c2nc3ccccc3n3cccc23)CC1,?,-7%,.,i
O=[N+]([O-])c1cccc(S(=O)(=O)NCC2CC3CCC2C3)c1 (configuration not stated),i,11µM*,15%,i
CC(C)(C)c1nnc(N/N=C/c2ccccc2O)n(N)c1=O,i,13%,18µM*,11µM*
S=c1[nH]nc(-c2cc(-c3ccccc3)n[nH]2)n1N=Cc1c[nH]c2ccccc12,i,.,.,.
CC(C)(C)OC(=O)NCCc1nnc(SCc2ccc(Cl)cc2)o1,?,18µM*,10%,i
Cc1ccc(Nc2ccc([N+](=O)[O-])cn2)cc1Cl,i,0.89µM*,0%,i
CCn1c2ccccc2c2cc(N)ccc21,i,0%,-1%,i
CCN(CC)C(=O)CC[C@H]1CC[C@]2(CCCN(C(=O)c3ccc4ccccc4n3)C2)O1,i,.,.,.
CCCCNC(=O)C1(C)CCCCN1C(=O)c1ccc2c(c1)C(C)(C)CCC2(C)C (configuration not stated),i,20µM*,6%,i
CC(O)COCC1OC2OC3C(COCC(C)O)OC(OC4C(COCC(C)O)OC(OC5C(COCC(C)O)OC(OC6C(COCC(C)O)OC(OC7C(COCC(C)O)OC(OC8C(COCC(C)O)OC(OC1C(OCC(C)O)C2OCC(C)O)C(OCC(C)O)C8OCC(C)O)C(OCC(C)O)C7OCC(C)O)C(OCC(C)O)C6OCC(C)O)C(OCC(C)O)C5OCC(C)O)C(OCC(C)O)C4OCC(C)O)C(OCC(C)O)C3OCC(C)O (configuration not stated),.,.,1%,.
O=C(CCS(=O)(=O)c1cc(Br)cc2c1N(C(=O)C1CC1)CC2)NCc1ccc(Cl)cc1,28µM*,2%,.,i
CCc1ccc(S(=O)(=O)NCCc2csc(-c3ccccc3)n2)s1,i,14µM*,?,i
Cc1ccc(-c2nc(C)c(CCNC(=O)c3cccs3)s2)cc1,i,16µM*,-19%,i
O=S(=O)(NCc1csc(-c2cccs2)n1)c1cccc(C(F)(F)F)c1,i,18µM*,1%,i
CCN(CC)c1cc(C)c2cc(NC(=O)/C=C/c3cc(OC)c(OC)c(OC)c3)ccc2n1,i,20%,.,i
COc1ccc(C2Nc3ccccc3C(=O)N2Cc2ccncc2)cc1COc1ccc(NC(C)=O)cc1 (configuration not stated),i,.,.,.
COc1ccccc1CNC(=O)c1ccc2nc(N3CCOCC3)sc2c1,i,22µM*,0%,i
Cc1ccc(CN2CC(C(=O)N3CCN(c4ccccc4Cl)CC3)CC2=O)cc1 (configuration not stated),i,35µM*,0%[1.84 µM],i
COC(=O)c1cc(-c2c(C)oc3cc(OC)ccc3c2=O)c(C)o1,i,-13%,-31%,i
COc1ccccc1C(=O)NCCSCc1c(F)cccc1Cl,i,19%,2%,i
Cc1cc(SCC(=O)NC(=O)NCc2ccco2)nc2c(C)cccc12,?,-9%,11µM*,i
SMILES,FUS suppressor,TDP-43 yeast inh,aSyn yeast inh,Abeta rescue
CCOc1ccc(OCCC(=O)OCC(=O)N2CCN(S(=O)(=O)c3ccc(Cl)cc3)CC2)cc1,i,13µM*,10%,i
Nc1ccc(Sc2ccc([N+](=O)[O-])cc2)cc1,i,?,20µM*,i
O=C(Cn1nc(-c2ccc(Cl)cc2)ccc1=O)NCCc1ccccc1,i,5%,2%,i
COc1cc(C(O)c2nc(-c3cncnc3)cs2)ccc1F (configuration not stated),i,?,0%,i
Cc1ccccc1NC(=O)c1cnn(-c2ccccc2)c1C,i,13µM*,-14%,i
Cc1ccc2c(c1)C(CS(=O)(=O)NCc1ccccc1)NC2 (configuration not stated),i,.,.,.
Cc1noc2ncnc(Sc3ccc(Cl)cc3)c12,i,6.3µM*,-4%,i
CC1(C)NC(=O)N(CCCCOc2ccc(Br)cc2Cl)C1=O,i,13µM*,19%,i
Cn1nc(C(=O)NCc2ccc(Cl)cc2)c2c1-c1ccccc1SC2,i,8%,.,i
Cc1cccc(-n2ccnc2SCC(=O)Nc2ccc3c(c2)OCO3)c1,i,20µM*,10%,i
Cc1cc(C(=O)NCc2ccc3c(c2)OCO3)ccc1[N+](=O)[O-],i,18µM*,-10%,?
CC(C)(C)Sc1ccc(/C=N/O)cc1[N+](=O)[O-],i,16µM*,9%,i
COc1ccc(N(C)C(=O)c2ccc3c(Cl)c4c(nc3c2)CCCC4)c(OC)c1,?,9%,6%,i
C/C(=N/OC(=O)c1ccc(C)cc1)c1cccs1,i,-12%,-18%,i
Cc1nc(CC(=O)Nc2ccc(C(N)=O)cc2)cs1,i,15%,.,i
Cc1ccc(C)c(NC(=S)NC(=O)c2cncc(Br)c2)c1,i,11µM*,-4%,?
c1ccc2cc(Cn3ccc4ccc(-c5ccc6cc[nH]c6c5)cc43)ccc2c1,i,.,.,.
COc1cc(-n2c(C)nc3cc(C(=O)N4CCN(C(C)=O)CC4)ccc32)cc(OC)c1OC,i,.,.,.
COc1ccc(C2C(C(=O)Nc3cc(OC)ccc3OC)CCC(=O)N2c2ccc(OC)cc2)cc1 (configuration not stated),i,.,.,.
CCn1c(/C=C2/C(=O)N(C)c3ccccc32)nc2ccccc2c1=O,i,14µM*,19%,i
O=c1cc(-c2ccccc2F)[nH]c2cc3c(cc12)OCO3,.,.,-7%,.
O=C(CCc1ccccc1)NNc1cc(N2CCCCC2)nc(N2CCCCC2)n1,i,3.2µM*,-1%,i
Cc1cccc(OCC(=O)Nc2ccc(N3CCCC3)cc2)c1C,25µM*,1%,29%,i
O=S(=O)(NCC(c1ccccc1)N1CCc2ccccc21)c1ccc(Cl)cc1 (configuration not stated),?,11%,.,i
COc1ccc(-c2cc(-c3nnc(SCC(=O)N4CCOCC4)n3N)[nH]n2)cc1,i,.,.,.
